Experimental data: PubChem BioAssay (NCATS)
Results filed as inconclusive are left out. A call without a number means that no potency is given here. Active and inactive are the calls of the source. Calls follow the shape of the dose curve; as a rule, active = well fitted curve in the direction sought with a large enough effect; inconclusive = small, poorly fitted or top-dose-only effect, or another doubt; inactive = no such curve, though single readings can be large; an effect the other way counts as inactive or inconclusive.

System: not listed separately
Assay: qHTS of pediatric cancer cell lines to identify multiple opportunities for drug repurposing: Confirmatory screen for OHS-50 cells (AID 1347128);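 also: compound exposure lasted 48 h at 37 degrees C; nearly all actives have a fitted effect of over 55% in size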; also: potency is read from the fitted curve at half-maximal effect
Details: OHS-50 osteosarcoma cells viability; series mostly up to 45.9 µM
In short: (§1)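 Cells (500-1,000/well) rested 5 h, then received compounds for 48 h; metabolically active cells were measured by CellTiter-Glo luminescence. Final concentrations spanned up to 46 µM (MIPE, 11-point) or 0.59 nM-46 µM (NPC, 8-point) in primary screens, 11-point in follow-ups.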

Structure (SMILES) | Potency
O=P1(N(CCCl)CCCl)NCCCO1 (centres undefined) | inactive
C[C@](O)(CS(=O)(=O)c1ccc(F)cc1)C(=O)Nc1ccc(C#N)c(C(F)(F)F)c1 | inactive
CCOP(=S)(OCC)Oc1ccc2c(C)c(Cl)c(=O)oc2c1 | inactive
O=C(O)CCCc1ccc(N(CCCl)CCCl)cc1 | inactive
C[C@]12CCC(=O)C=C1CC[C@@H]1[C@@H]2CC[C@@]2(C)[C@H]1CC[C@]2(C)O | inactive
O=C(N/N=C/c1ccc([N+](=O)[O-])o1)c1cc([N+](=O)[O-])cc([N+](=O)[O-])c1O | inactive
CCCN(CCC)C(=O)Cc1c(-c2ccc(Cl)cc2)nc2ccc(Cl)cn12 | inactive
COc1cccc2c1C(=O)c1c(O)c3c(c(O)c1C2=O)C[C@@](O)(C(=O)CO)CC3OC1CC(N2CCOC(OC)C2)C(O)C(C)O1 (some centres undefined) | 23.3 nM (active)

System: not listed separately
Assay: qHTS of pediatric cancer cell lines to identify multiple opportunities for drug repurposing: Confirmatory screen for SK-N-SH cells (AID 1347129);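 also: cells exposed to compound for 48 h before viability read; nearly all actives have a fitted effect of over 60% in size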; also: potency is read from the fitted curve at half-maximal effect
Details: SK-N-SH neuroblastoma cell viability; series mostly up to 46.1 µM
In short: as §1

Structure (SMILES) | Potency
O=P1(N(CCCl)CCCl)NCCCO1 (centres undefined) | inactive
CC(NC(C)(C)C)C(=O)c1cccc(Cl)c1 (centres undefined) | inactive
C[C@](O)(CS(=O)(=O)c1ccc(F)cc1)C(=O)Nc1ccc(C#N)c(C(F)(F)F)c1 | inactive
CCOP(=S)(OCC)Oc1ccc2c(C)c(Cl)c(=O)oc2c1 | inactive
O=C(O)CCCc1ccc(N(CCCl)CCCl)cc1 | inactive
C[C@]12CCC(=O)C=C1CC[C@@H]1[C@@H]2CC[C@@]2(C)[C@H]1CC[C@]2(C)O | inactive
O=C(N/N=C/c1ccc([N+](=O)[O-])o1)c1cc([N+](=O)[O-])cc([N+](=O)[O-])c1O | inactive
CCCN(CCC)C(=O)Cc1c(-c2ccc(Cl)cc2)nc2ccc(Cl)cn12 | inactive
COc1cccc2c1C(=O)c1c(O)c3c(c(O)c1C2=O)C[C@@](O)(C(=O)CO)CC3OC1CC(N2CCOC(OC)C2)C(O)C(C)O1 (some centres undefined) | 23.5 nM (active)

Biological target: N-terminal Xaa-Pro-Lys N-methyltransferase 1 (Homo sapiens) (UniProt Q9BV86)
Assay: qHTS Assay for Inhibitors of N-terminal methyltransferase 1 (NTMT1): LOPAC validation of the NTMT1 SAHH-coupled ThioGlo3 Assay (AID 1347143);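 also: SAH from peptide methylation measured as thiol fluorescence via SAHH coupling and ThioGlo3; nearly all actives have a fitted effect of over 70% in size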
Details: recombinant NTMT1, SAHH-coupled ThioGlo3 fluorescence; series mostly up to 114 µM
In short: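 Inhibition of NTMT1 methylation of peptide SPKRIA is followed by converting SAH with SAHH and labelling the released thiol with ThioGlo3. Plates are read at 340/450nm before and 30 min after reagent addition, both at room temperature.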

Sequence of N-terminal Xaa-Pro-Lys N-methyltransferase 1 (Homo sapiens) (Q9BV86 whole entry, looked up): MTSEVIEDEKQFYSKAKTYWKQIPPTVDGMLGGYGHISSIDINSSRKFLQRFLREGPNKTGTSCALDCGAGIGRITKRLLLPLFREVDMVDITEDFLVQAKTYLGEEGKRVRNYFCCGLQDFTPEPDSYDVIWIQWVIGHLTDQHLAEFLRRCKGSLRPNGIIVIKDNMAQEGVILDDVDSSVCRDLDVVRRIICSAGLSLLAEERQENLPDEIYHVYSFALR

Structure (SMILES) | outcome
O=c1[nH]oc2c1CCNC2 | inactive
CC(NC(C)(C)C)C(=O)c1cccc(Cl)c1 (centres undefined) | inactive
C=C(C)[C@H]1CN[C@H](C(=O)O)[C@H]1CC(=O)O | inactive
NCCc1ccc(O)cc1 | inactive
COc1ccc2c(c1OC)C(=O)O[C@H]2[C@@H]1c2cc3c(cc2CCN1C)OCO3 | inactive
CN1C(=O)CCS(=O)(=O)C1c1ccc(Cl)cc1 (centres undefined) | inactive
CC(C)(C)NCC(O)c1ccccc1Cl (centres undefined) | inactive
CC(C)c1cccc(C(C)C)c1O | inactive
CCC1(c2ccc(N)cc2)CCC(=O)NC1=O (centres undefined) | inactive
CCCCCN(C)CCC(O)(P(=O)(O)O)P(=O)(O)O | inactive
CC(C)N(CCC(C(N)=O)(c1ccccc1)c1ccccn1)C(C)C (centres undefined) | inactive
O=C(CCCN1CCC2(CC1)C(=O)NCN2c1ccccc1)c1ccc(F)cc1 | inactive
